{"source": "PubChem BioAssay (NCATS)", "note": "Records with an inconclusive call do not appear. Activity calls are given as the source filed them. The call rests on the fitted dose curve; in most records, active means well fitted cell-killing curve with a large enough effect; inconclusive means small, poorly fitted or top-dose-only effect; inactive means flat fitted curve, though single readings scatter. Potency means the concentration at half of the fitted maximal effect.", "data": [{"experiment": "Cell Viability - LYMP2-018 (AID 985);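 further: compound exposure lasted 24 hr at 37 °C; nearly all actives have a fitted effect of over 50% in size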;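 on activity change, negative = cytotoxicity: plate controls were DMSO only for no effect and tetraoctylammonium bromide at 92 µM for full effect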", "settings": "LYMP2-018 lymphoblastoid cells, viability (qHTS); series mostly up to 92.2 µM; activity change, negative = cytotoxicity: at the top concentration", "text": "NIH Chemical Genomics Center [NCGC]\nNIH Molecular Libraries Screening Centers Network [MLSCN]\nNational Institutes of Environmental Health Sciences [NIEHS]\nNational Toxicology Program [NTP]\nWe have developed a 1536-well cell-based assay for quantitative high throughput screening (qHTS) against a number of cell lines to determine in vitro cytotoxicity of small molecules. This particular assay uses a human lymphoblastoid cell line (LYMP2-018) purchased from Coriell Institute for Medical Research.\nNCGC Assay Protocol Summary:\nThe CellTiter-Glo luminescent cell viability assay (Promega) is a homogeneous method to measure the number of viable cells in culture. The end point readout of this assay is based on quantitation of intracellular ATP, an indicator of metabolic activity, using the luciferase reaction. Luciferase catalyzes the oxidation of beetle Luciferin to oxyluciferin and light in the presence of ATP. The luminescent signal is proportional to amount of ATP present.\nUsing the CellTiter-Glo luminescent cell viability assay, the amount of cellular ATP was measured in the lymphoblastoid cell line with complete culture medium following compound treatment for 24 hours. The assay was performed in opaque white Kalypsys 1536-well plates. In the screen, tetraoctylammonium bromide was used as positive control. Library compounds were measured for their ability to cause acute toxicity in the cell line, as reflected by a decrease in intracellular ATP levels, in a concentration-dependent manner. […] AC50 values were determined from concentration-response data modeled with the standard Hill equation.\nqHTS protocol for CellTiter Glo lymphoblastoid cellular assay\n[Step] [Parameter] [Value] [Description]\n1. Reagent; 5 uL; 2500 lymphoblastoid cells/well\n2. Time; 5 hr; 37 C incubation\n4. Controls; 23 nL; Tetraoctylammonium bromide 6.4pM to 92 uM\n5. Time; 24 hr; 37 C incubation\n6. Reagent; 5 uL; CellTiter Glo reagent\n7. Time; 30 min; Room Temperature\n8. Detection; Luminescence; Viewlux plate reader\nKeywords: cell viability, cytotoxicity, lymphoblastoid cell line, luminescence, NTPHTS, NTPHTS_NCGC, NIEHS, DSSTox, MLSMR, MLSCN, NIH Roadmap, qHTS, NCGC", "values": [{"smiles": "Oc1c(Cl)cc(Cl)c(Cl)c1Cl", "activity change, negative = cytotoxicity": "12.5% (inactive)"}, {"smiles": "CCc1ccc(C(c2ccc(CC)cc2)C(Cl)Cl)cc1", "activity change, negative = cytotoxicity": "-10.5% (inactive)"}, {"smiles": "CCCC(=O)OC(=O)CCC", "activity change, negative = cytotoxicity": "-8.79% (inactive)"}, {"smiles": "Nc1ccc(N=Nc2ccccc2)c(N)c1", "activity change, negative = cytotoxicity": "-15.4% (inactive)"}, {"smiles": "CC(C)OCC1CO1", "note": "(stereo not given)", "activity change, negative = cytotoxicity": "-10.4% (inactive)"}, {"smiles": "Cc1ccccc1OCC1CO1", "note": "(stereo not given)", "activity change, negative = cytotoxicity": "-18.8% (inactive)"}, {"smiles": "Brc1ccc(-c2ccccc2)cc1", "activity change, negative = cytotoxicity": "3.53% (inactive)"}, {"smiles": "Nc1cnn([C@@H]2O[C@H](CO)[C@@H](O)[C@H]2O)c(=O)n1", "activity change, negative = cytotoxicity": "-3.56% (inactive)"}, {"smiles": "CCCCOC(=O)COc1ccc(Cl)cc1Cl", "activity change, negative = cytotoxicity": "2.42% (inactive)"}, {"smiles": "O=c1[nH]ncc2ccccc12", "activity change, negative = cytotoxicity": "-7.52% (inactive)"}, {"smiles": "Cc1ccc(S(N)(=O)=O)cc1", "activity change, negative = cytotoxicity": "-1.72% (inactive)"}, {"smiles": "CCCCCCCCOc1ccc(C(=O)O)cc1", "activity change, negative = cytotoxicity": "-12.4% (inactive)"}, {"smiles": "c1ccc(Nc2cccc3ccccc23)cc1", "activity change, negative = cytotoxicity": "-1.68% (inactive)"}, {"smiles": "CCCCCCc1ccc(-c2ccc(C#N)cc2)cc1", "activity change, negative = cytotoxicity": "-6.86% (inactive)"}, {"smiles": "CC(=O)OC1CC(C)OC(C)O1", "note": "(stereo not given)", "activity change, negative = cytotoxicity": "2.12% (inactive)"}, {"smiles": "O=[N+]([O-])c1ccccc1Nc1ccccc1", "activity change, negative = cytotoxicity": "0.345% (inactive)"}, {"smiles": "c1c[nH]cn1", "activity change, negative = cytotoxicity": "-0.291% (inactive)"}, {"smiles": "CN(C)c1ccc(C(=N)c2ccc(N(C)C)cc2)cc1", "Potency": "39.8 µM (active)"}, {"smiles": "CC(/C=C/C=C(C)/C=C/C(=O)O)=C\\C=C\\C=C(C)\\C=C\\C=C(C)\\C=C\\C(=O)O", "activity change, negative = cytotoxicity": "-15.6% (inactive)"}, {"smiles": "Cc1ccc(C(=O)O)cc1[N+](=O)[O-]", "activity change, negative = cytotoxicity": "-8.52% (inactive)"}, {"smiles": "O=C(O)c1cc(N=Nc2ccc([N+](=O)[O-])cc2)ccc1O", "activity change, negative = cytotoxicity": "-2.93% (inactive)"}, {"smiles": "O=[N+]([O-])c1ccc(F)cc1F", "activity change, negative = cytotoxicity": "6.31% (inactive)"}, {"smiles": "C/C=C/C=C/C=O", "Potency": "39.8 µM (active)"}, {"smiles": "O=[N+]([O-])c1cccc(I)c1", "activity change, negative = cytotoxicity": "-7.03% (inactive)"}, {"smiles": "Clc1nc2ccccc2nc1Cl", "activity change, negative = cytotoxicity": "-26.2% (inactive)"}, {"smiles": "COc1cc(-c2ccc(N=C=O)c(OC)c2)ccc1N=C=O", "activity change, negative = cytotoxicity": "-11% (inactive)"}, {"smiles": "CCCCC(CC)COP(=O)(OCC(CC)CCCC)OCC(CC)CCCC", "note": "(stereo not given)", "activity change, negative = cytotoxicity": "-6.19% (inactive)"}, {"smiles": "c1cc2c3c(c1)ccc1cccc(c13)C2", "activity change, negative = cytotoxicity": "-3.04% (inactive)"}, {"smiles": "CCCCC(CC)COC(=O)COc1ccc(Cl)cc1Cl", "note": "(stereo not given)", "activity change, negative = cytotoxicity": "-13.6% (inactive)"}, {"smiles": "CCCCCCCC/C=C\\CCCCCCCC(=O)N(CCO)CCO", "activity change, negative = cytotoxicity": "-25.6% (inactive)"}, {"smiles": "C/C=C1/C(=O)C[C@H]2[C@@H]3CCC4=CC(=O)CC[C@]4(C)[C@H]3CC[C@]12C", "Potency": "50.1 µM (active)"}, {"smiles": "Nc1ccccc1O", "activity change, negative = cytotoxicity": "-17.1% (inactive)"}, {"smiles": "C[Si](C)(C)Cl", "activity change, negative = cytotoxicity": "-23.7% (inactive)"}, {"smiles": "NC(=O)Nc1nc2ccccc2[nH]1", "activity change, negative = cytotoxicity": "-11.6% (inactive)"}, {"smiles": "CCN(CC)c1ccc2c(C)cc(=O)oc2c1", "activity change, negative = cytotoxicity": "-27.8% (inactive)"}, {"smiles": "O=[N+]([O-])c1cc(N(CCO)CCO)ccc1NCCO", "activity change, negative = cytotoxicity": "-29.2% (inactive)"}, {"smiles": "OCC(CO)(CBr)CBr", "activity change, negative = cytotoxicity": "-6.09% (inactive)"}, {"smiles": "Oc1ccc(O)c2c(O)cccc12", "Potency": "50.1 µM (active)"}, {"smiles": "Nc1cc([N+](=O)[O-])ccc1O", "activity change, negative = cytotoxicity": "-27.3% (inactive)"}, {"smiles": "C=CC1CO1", "note": "(stereo not given)", "activity change, negative = cytotoxicity": "-7.61% (inactive)"}]}]}
